Test results: PubChem BioAssay AID1159580 (chemical genetic matrix, 2015)
About 2,000 (36%) of roughly 5,500 compounds were called active. Not shown: some 18% with an inconclusive outcome. Cut-off read from the data, not from the text of the source: active = normalized growth mostly below about 0.91 (no sharp cut-off); inconclusive = no clear call, values can overlap the other calls; inactive = mostly above about 0.92. Some of the results follow.

Assay: chemical genetic growth profiling, strain panel (AID 1159580);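 note: tested at 20 µM; growth read once vehicle control cultures reached saturation at 30 °C; 1 = growth at the plate median or of vehicle wells; lower values mean less growth of the strain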
Conditions: growth OD

Measured: normalized growth

COc1cc2c(cc1OC)C(=O)C(CC1CCN(Cc3ccccc3)CC1)C2 (stereo not given)
inactive: S. cerevisiae deletion strains, locus YJR066W, strain TOR1, stronger effect = lower value 0.94 | S. cerevisiae deletion strains, locus YKL009W, strain mrt4, stronger effect = lower value 0.986 | S. cerevisiae deletion strains, locus YKL068W, stronger effect = lower value 1 | S. cerevisiae deletion strains, locus YKL085W, strain MDH1 (second series), stronger effect = lower value 1.01 | S. cerevisiae deletion strains, locus YKL085W, strain MDH1, stronger effect = lower value 1.01 | S. cerevisiae deletion strains, locus YKL160W, strain elf1, stronger effect = lower value 0.933 | S. cerevisiae deletion strains, locus YKR001C, strain vps1, stronger effect = lower value 0.913 | S. cerevisiae deletion strains, locus YKR026C, strain gcn3, stronger effect = lower value 1.06 | S. cerevisiae deletion strains, locus YKR091W, strain srl3, stronger effect = lower value 0.981 | S. cerevisiae deletion strains, locus YLL001W, strain dnm1, stronger effect = lower value 0.993 | S. cerevisiae deletion strains, locus YLL026W, stronger effect = lower value 1 | S. cerevisiae deletion strains, locus YLL041C, strain sdh2, stronger effect = lower value 0.978 | S. cerevisiae deletion strains, locus YLR027C, strain aat2, stronger effect = lower value 0.963 | S. cerevisiae deletion strains, locus YLR039C, strain RIC1, stronger effect = lower value 0.772 | S. cerevisiae deletion strains, locus YLR102C, strain apc9, stronger effect = lower value 1 | S. cerevisiae deletion strains, locus YLR113W, strain HOG1, stronger effect = lower value 1.05 | S. cerevisiae deletion strains, locus YLR221C, strain rsa3, stronger effect = lower value 0.975 | S. cerevisiae deletion strains, locus YLR258W, strain gsy2, stronger effect = lower value 0.982 | S. cerevisiae deletion strains, locus YLR262C, strain YPT6, stronger effect = lower value 0.807 | S. cerevisiae deletion strains, locus YLR320W, strain mms22, stronger effect = lower value 0.928 | S. cerevisiae deletion strains, locus YLR330W, strain CHS5, stronger effect = lower value 0.953 | S. cerevisiae deletion strains, locus YLR342W, strain FKS1 (second series), stronger effect = lower value 0.909 | S. cerevisiae deletion strains, locus YLR342W, strain FKS1, stronger effect = lower value 0.989 | S. cerevisiae deletion strains, locus YLR357W, strain rsc2, stronger effect = lower value 1.13 | S. cerevisiae deletion strains, locus YLR370C, strain arc18, stronger effect = lower value 0.955 | S. cerevisiae deletion strains, locus YLR371W, strain rom2, stronger effect = lower value 0.986 | S. cerevisiae deletion strains, locus YLR384C, strain iki3, stronger effect = lower value 0.952 | S. cerevisiae deletion strains, locus YML016C, strain PPZ1, stronger effect = lower value 0.949 | S. cerevisiae deletion strains, locus YML120C, strain ndi1, stronger effect = lower value 0.973 | S. cerevisiae deletion strains, locus YML124C, strain tub3, stronger effect = lower value 1.02 | S. cerevisiae deletion strains, locus YMR058W, strain fet3, stronger effect = lower value 0.994 | S. cerevisiae deletion strains, locus YMR078C, strain ctf18, stronger effect = lower value 0.988 | S. cerevisiae deletion strains, locus YMR125W, strain sto1, stronger effect = lower value 0.94 | S. cerevisiae deletion strains, locus YMR129W, stronger effect = lower value 0.992 | S. cerevisiae deletion strains, locus YMR205C, strain PFK2, stronger effect = lower value 0.979 | S. cerevisiae deletion strains, locus YMR231W, strain pep5, stronger effect = lower value 0.996 | S. cerevisiae deletion strains, locus YMR263W, strain SAP30, stronger effect = lower value 0.936 | S. cerevisiae deletion strains, locus YMR307W, strain GAS1, stronger effect = lower value 0.971 | S. cerevisiae deletion strains, locus YNL071W, strain lat1, stronger effect = lower value 0.956 | S. cerevisiae deletion strains, locus YNL128W, strain TEP1, stronger effect = lower value 0.919 | S. cerevisiae deletion strains, locus YNL153C, strain GIM3, stronger effect = lower value 0.876 | S. cerevisiae deletion strains, locus YNL183C, strain NPR1, stronger effect = lower value 0.955 | S. cerevisiae deletion strains, locus YNL209W, strain ssb2, stronger effect = lower value 0.988 | S. cerevisiae deletion strains, locus YNL248C, strain rpa49, stronger effect = lower value 0.967 | S. cerevisiae deletion strains, locus YNL271C, strain bni1, stronger effect = lower value 0.977 | S. cerevisiae deletion strains, locus YNL298W, strain CLA4, stronger effect = lower value 0.918 | S. cerevisiae deletion strains, locus YNL322C, strain KRE1 (second series), stronger effect = lower value 0.981 | S. cerevisiae deletion strains, locus YNR049C, strain mso1, stronger effect = lower value 1.01 | S. cerevisiae deletion strains, locus YOL012C, strain htz1 1.03 | S. cerevisiae deletion strains, locus YOL147C, strain pex11, stronger effect = lower value 0.976 | S. cerevisiae deletion strains, locus YOR001W, strain rrp6, stronger effect = lower value 0.931 | S. cerevisiae deletion strains, locus YOR061W, strain CKA2, stronger effect = lower value 0.989 | S. cerevisiae deletion strains, locus YOR070C, strain gyp1, stronger effect = lower value 1.02 | S. cerevisiae deletion strains, locus YOR080W, strain dia2, stronger effect = lower value 0.953 | S. cerevisiae deletion strains, locus YOR083W, strain WHI5, stronger effect = lower value 0.973 | S. cerevisiae deletion strains, locus YOR106W, strain vam3, stronger effect = lower value 0.902 | S. cerevisiae deletion strains, locus YOR136W, strain idh2, stronger effect = lower value 0.984 | S. cerevisiae deletion strains, locus YOR144C, strain elg1, stronger effect = lower value 0.992 | S. cerevisiae deletion strains, locus YOR231W, strain MKK1, stronger effect = lower value 0.977 | S. cerevisiae deletion strains, locus YOR265W, strain rbl2, stronger effect = lower value 0.974 | S. cerevisiae deletion strains, locus YOR290C, strain snf2, stronger effect = lower value 1.04 | S. cerevisiae deletion strains, locus YOR316C, strain cot1, stronger effect = lower value 1.01 | S. cerevisiae deletion strains, locus YPL051W, strain arl3, stronger effect = lower value 0.938 | S. cerevisiae deletion strains, locus YPL078C, strain atp4, stronger effect = lower value 0.947 | S. cerevisiae deletion strains, locus YPL106C, strain sse1, stronger effect = lower value 1.12 | S. cerevisiae deletion strains, locus YPL240C, strain hsp82, stronger effect = lower value 0.996 | S. cerevisiae deletion strains, locus YPL256C, strain CLN2, stronger effect = lower value 0.952 | S. cerevisiae deletion strains, locus YPR119W, strain clb2, stronger effect = lower value 1 | S. cerevisiae deletion strains, locus YPR141C, strain kar3, stronger effect = lower value 0.975 | S. cerevisiae deletion strains, locus YPR167C, strain met16, stronger effect = lower value 0.984
active: S. cerevisiae deletion strains, locus YJR075W, strain HOC1, stronger effect = lower value 0.778 | S. cerevisiae deletion strains, locus YLR058C, strain SHM2, stronger effect = lower value 0.874 | S. cerevisiae deletion strains, locus YLR262C, strain YPT6 (second series), stronger effect = lower value 0.589 | S. cerevisiae deletion strains, locus YLR268W, strain sec22, stronger effect = lower value 0.837 | S. cerevisiae deletion strains, locus YLR418C, strain cdc73, stronger effect = lower value 0.737 | S. cerevisiae deletion strains, locus YML032C, strain rad52, stronger effect = lower value 0.675 | S. cerevisiae deletion strains, locus YMR223W, strain ubp8, stronger effect = lower value 0.86 | S. cerevisiae deletion strains, locus YNL067W, strain RPL9B, stronger effect = lower value 0.787 | S. cerevisiae deletion strains, locus YNL233W, strain BNI4, stronger effect = lower value 0.75 | S. cerevisiae deletion strains, locus YNL250W, strain rad50, stronger effect = lower value 0.802 | S. cerevisiae deletion strains, locus YNL307C, strain MCK1, stronger effect = lower value 0.665 | S. cerevisiae deletion strains, locus YNR052C, strain pop2, stronger effect = lower value 0.805 | S. cerevisiae deletion strains, locus YOL006C, strain TOP1, stronger effect = lower value 0.335 | S. cerevisiae deletion strains, locus YOR069W, strain VPS5, stronger effect = lower value 1.12 [resistant] | S. cerevisiae deletion strains, locus YOR184W, strain ser1, stronger effect = lower value 0.776 | S. cerevisiae deletion strains, locus YOR270C, strain vph1, stronger effect = lower value 0.608 | S. cerevisiae deletion strains, locus YPL055C, strain LGE1, stronger effect = lower value 0.738 | S. cerevisiae deletion strains, locus YPR163C, strain tif3, stronger effect = lower value 0.692 | S. cerevisiae deletion strains, strain wtn01, stronger effect = lower value 0.777 | S. cerevisiae strains, strain wild type, stronger effect = lower value 0.874
